According to PubChem BioAssay (Tox21):
Inconclusive results are not listed. A number with no mark means an inactive call. Active and inactive are the calls of the source. Calls follow the shape of the dose curve; as a rule, active = well fitted inhibition curve with a large enough effect in the repeat runs; inconclusive = weak or mixed curves, or effect the other way; inactive = no such curve, though single readings can be large or run the other way.

Molecular target: Nuclear receptor subfamily 1 group I member 3 (Homo sapiens) (UniProt Q14994)
Sequence (Q14994 whole entry, looked up): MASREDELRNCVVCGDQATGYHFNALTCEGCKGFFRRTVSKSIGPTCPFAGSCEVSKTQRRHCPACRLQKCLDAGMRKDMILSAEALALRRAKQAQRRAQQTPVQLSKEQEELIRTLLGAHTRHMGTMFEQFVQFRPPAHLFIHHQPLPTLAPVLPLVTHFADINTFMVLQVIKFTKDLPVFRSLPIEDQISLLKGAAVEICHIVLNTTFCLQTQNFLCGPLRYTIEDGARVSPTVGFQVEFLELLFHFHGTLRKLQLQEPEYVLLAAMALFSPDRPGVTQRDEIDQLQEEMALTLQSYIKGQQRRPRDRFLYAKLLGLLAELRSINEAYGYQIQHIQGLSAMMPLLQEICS
Assay: qHTS assay to identify small molecule antagonists of the constitutive androstane receptor (CAR) signaling pathway (AID 1224838);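 also: HepG2 cells stably expressing hCAR with CYP2B6 luciferase reporter stimulated by CITCO; nearly all actives have a fitted effect of over 40% in size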
Conditions: HepG2-CYP2B6-hCAR luciferase, CITCO-stimulated, 24 h; series mostly up to 92.4 µM
Source text: U.S. Tox21 Program National Center for Advancing Translational Sciences [NCATS] NIH Chemical Genomics Center [NCGC] U.S. Environmental Protection Agency [EPA] National Institutes of Environmental Health Sciences [NIEHS] National Toxicology Program [NTP] U.S. Food and Drug Administration [FDA] Tox21 Assay Overview: The constitutive androstane receptor (CAR) is a nuclear receptor which regulates multiple drug metabolizing enzymes (DMEs) and transporters. Activating CAR will generally increase the transcription and subsequent translation of CYP2B6 and CYP3A4. These two DMEs represent about 50% of the drug metabolizing potential in the body. When CAR is deactivated, the metabolizing potential in the body will decrease, subsequently increasing the toxicity in the body or lowering the therapeutic potential of a pro-drug. Recently, there have also been studies performed indicating CARs role in energy metabolism and cancer therapy. Therefore, inhibiting CARs activity could have a potential effect on diabetes and cancer. Identifying environmental toxins and compounds which modulate CAR, through the use of the Tox21 10K compound collection, will be an important step in determining the toxicity and potential therapeutic effects these factors will have on the human body.
Tox21 Assay Protocol Summary: A double-stable (hCAR and CYP2B6-2.2kb) transfected cell line, derived from human hepatoma (HepG2) cells, was utilized for the duration of the quantitative high-throughput screens. The HepG2-CYP2B6-hCAR cells suspended in DMEM culture medium supplemented with 10% FBS, 5 ug/mL blasticidin, 0.5 mg/mL geneticin, 100 U/mL penicillin and 100 ug/mL streptomycin were dispensed at 2500 cells/4 uL/well in 1536-well white solid bottom plates using a Multidrop Combi. After the assay plates were incubated at 37 C/5% CO2 for 4 hrs, 23 nL of compounds at 15 concentrations (from 5-48 columns) or positive control (from 1 to 4 columns) were transferred to the assay plates using a Pintool station. One uL of CITCO, was added using a Flying Reagent Dispenser to generate a final concentration of 50 nM CITCO inside each well. After a 24 hr incubation period at 37 C/5% CO2, four uL of ONE-Glo reagent was added into the assay plates using a Flying Reagent Dispenser. After a 30 min incubation period at room temperature, the luminescence intensity in the assay plates was measured using a ViewLux plate reader.
% is scaled to controls: 0 for no effect and ±100 for the full control effect.

| SMILES | outcome | activity, negative = inhibition |
| --- | --- | --- |
| Cc1ccsc1/C=C/C1=NCCCN1C | inactive |  |
| COc1cc(N)ccc1C | inactive |  |
| c1ccc2c(c1)ccc1c3ccccc3ccc21 | inactive |  |
| O=C(CCN1CCN(CCO)CC1)N1c2ccccc2Sc2ccc(C(F)(F)F)cc21 | inactive |  |
| CC1(CO)CN(c2ccccc2)NC1=O (stereo not given) | inactive |  |
| C=CC(OCC)OCC | inactive |  |
| Cc1cccc(C)c1OCC(C)N (stereo not given) | inactive |  |
| CC(CN)CC(C)(C)CCN (stereo not given) | inactive |  |
| O=C1c2ccccc2C(=O)N1CCl | inactive |  |
| C=COCCOCCOCCOC=C | inactive |  |
| COCCOC(=O)C1=C(C)NC(C)=C(C(=O)OC(C)C)C1c1cccc([N+](=O)[O-])c1 (stereo not given) | inactive |  |
| CCCCCCCCC1CCC(=O)O1 (stereo not given) | inactive |  |
| CN(C)c1ccc(C=O)cc1 | inactive |  |
| O=C(OCC1(COC(=O)c2cccnc2)CCCC(COC(=O)c2cccnc2)(COC(=O)c2cccnc2)C1O)c1cccnc1 | inactive |  |
| O=C(CCNNC(=O)c1ccncc1)NCc1ccccc1 | inactive |  |
| CC(C)NCC(O)COc1ccc(COCCOC(C)C)cc1 (stereo not given) | inactive |  |
| COC(=O)c1ccccc1C(=O)c1ccc(OCCN2CCCCC2)cc1 | inactive |  |
| On1nnc2ccccc21 | inactive |  |
| CC(C)CCCCOC(=O)c1ccccc1C(=O)OCCCCC(C)C | inactive |  |
| CCOCCOCCOCC | inactive |  |

| SMILES | outcome | activity, negative = inhibition |
| --- | --- | --- |
| O=C(c1ccc(O)cc1)c1ccc(O)c(O)c1O | inactive |  |
| CCNC(=O)C1CC(C)CCC1C(C)C (stereo not given) | inactive |  |
| O=C(NCCN1CCOCC1)c1ccc(Cl)cc1 | inactive |  |
| Nc1ccc(S(=O)(=O)Nc2ccc(Cl)nn2)cc1 | inactive |  |
| O=C(/N=N/C(=O)OCc1ccccc1)OCc1ccccc1 | inactive |  |
| CCCCCCOC(=O)CC | inactive |  |
| CC(S)C(=O)NCC(=O)O (stereo not given) | inactive |  |
| BrCCCCCBr | inactive |  |
| O=C1c2ccccc2C(=O)C1c1ccccc1 | inactive |  |
| CC(C)=O | inactive |  |
| O=C(NCC(O)CO)c1c(I)c(C(=O)NCC(O)CO)c(I)c(N(CCO)C(=O)CO)c1I (stereo not given) | inactive |  |
| CC(=O)Nc1ccc(S(=O)(=O)Nc2ccc([N+](=O)[O-])cc2)cc1 | inactive |  |
| CC(=O)NCc1c(I)c(NC(C)=O)c(I)c(C(=O)O)c1I | inactive |  |
| Cc1ccc(S(=O)(=O)O)c(C)c1 | inactive |  |
| COc1cc2c(cc1OC)[C@@H]1CC(=O)[C@@H](CC(C)C)CN1CC2 | inactive |  |
| Brc1ccc(-c2ccccc2)cc1 | inactive |  |
| CCCC/C=C\CCCCCCCCCC=O | inactive |  |
| COP(=O)(OC)OC(c1ccc(Cl)cc1)P(=O)(OC)OC (stereo not given) | inactive |  |
| CC(=O)c1ccc2c(c1)Cc1ccccc1-2 | inactive |  |
| Oc1cn2c(n1)Nc1ccc(Cl)c(Cl)c1C2 |  | 39.2% [at 19 µM] |
